# Hits are enriched below; roughly 12% of the tested compounds scored in any of these assays.
# G9a inh: inhibitors of human histone lysine methyltransferase G9a | G9a H3K9 monomethylation, AlphaScreen, 2 h | Potency, µM (highest dose often 102 µM), for inactives: at the highest dose activity, negative = inhibition, most hits filed as inhibitors | hit rate 8.8% among 350,000 | AID 504332; also: potency is read from the fitted curve at half-maximal effect; % is scaled to controls: 0 for no effect and ±100 for the full control effect; nearly all actives have a fitted effect of over 75% in size
#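 AlphaScreen read-out: biotin-H3K9 peptide (500 nM) methylation by 20 nM enzyme with 20 uM SAM, 2 h at room temperature after 15 min compound preincubation; anti-monomethyl H3K9 antibody plus donor/acceptor beads, 10 min dark.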
# JMJD2A Tudor inh: inhibitors of human JMJD2A Tudor domain | hit rate 4.4% among 390,000 | Potency, µM (top dose mostly 114 µM), without a hit: at the highest dose activity change, negative = inhibition, hits mostly inhibitors | O75164 | AID 504339 | AlphaScreen JMJD2A-Tudor / H3K4me3 peptide binding; also: potency is read from the fitted curve at half-maximal effect; % is scaled to controls: 0 for no effect and ±100 for the full control effect; nearly all actives have a fitted effect of over 50% in size
# BAZ2B block: blocks human BAZ2B; AlphaScreen BAZ2B-H3K14Ac peptide displacement; Potency, µM (top dose mostly 114 µM), for inactives: at the highest dose activity change, negative = inhibition, actives largely listed as inhibitors; hit rate 4.4% among 360,000; also: potency is read from the fitted curve at half-maximal effect; % is scaled to controls: 0 for no effect and ±100 for the full control effect; nearly all actives have a fitted effect of over 60% in size
# Target sequence (Q9UIF8 whole entry, looked up): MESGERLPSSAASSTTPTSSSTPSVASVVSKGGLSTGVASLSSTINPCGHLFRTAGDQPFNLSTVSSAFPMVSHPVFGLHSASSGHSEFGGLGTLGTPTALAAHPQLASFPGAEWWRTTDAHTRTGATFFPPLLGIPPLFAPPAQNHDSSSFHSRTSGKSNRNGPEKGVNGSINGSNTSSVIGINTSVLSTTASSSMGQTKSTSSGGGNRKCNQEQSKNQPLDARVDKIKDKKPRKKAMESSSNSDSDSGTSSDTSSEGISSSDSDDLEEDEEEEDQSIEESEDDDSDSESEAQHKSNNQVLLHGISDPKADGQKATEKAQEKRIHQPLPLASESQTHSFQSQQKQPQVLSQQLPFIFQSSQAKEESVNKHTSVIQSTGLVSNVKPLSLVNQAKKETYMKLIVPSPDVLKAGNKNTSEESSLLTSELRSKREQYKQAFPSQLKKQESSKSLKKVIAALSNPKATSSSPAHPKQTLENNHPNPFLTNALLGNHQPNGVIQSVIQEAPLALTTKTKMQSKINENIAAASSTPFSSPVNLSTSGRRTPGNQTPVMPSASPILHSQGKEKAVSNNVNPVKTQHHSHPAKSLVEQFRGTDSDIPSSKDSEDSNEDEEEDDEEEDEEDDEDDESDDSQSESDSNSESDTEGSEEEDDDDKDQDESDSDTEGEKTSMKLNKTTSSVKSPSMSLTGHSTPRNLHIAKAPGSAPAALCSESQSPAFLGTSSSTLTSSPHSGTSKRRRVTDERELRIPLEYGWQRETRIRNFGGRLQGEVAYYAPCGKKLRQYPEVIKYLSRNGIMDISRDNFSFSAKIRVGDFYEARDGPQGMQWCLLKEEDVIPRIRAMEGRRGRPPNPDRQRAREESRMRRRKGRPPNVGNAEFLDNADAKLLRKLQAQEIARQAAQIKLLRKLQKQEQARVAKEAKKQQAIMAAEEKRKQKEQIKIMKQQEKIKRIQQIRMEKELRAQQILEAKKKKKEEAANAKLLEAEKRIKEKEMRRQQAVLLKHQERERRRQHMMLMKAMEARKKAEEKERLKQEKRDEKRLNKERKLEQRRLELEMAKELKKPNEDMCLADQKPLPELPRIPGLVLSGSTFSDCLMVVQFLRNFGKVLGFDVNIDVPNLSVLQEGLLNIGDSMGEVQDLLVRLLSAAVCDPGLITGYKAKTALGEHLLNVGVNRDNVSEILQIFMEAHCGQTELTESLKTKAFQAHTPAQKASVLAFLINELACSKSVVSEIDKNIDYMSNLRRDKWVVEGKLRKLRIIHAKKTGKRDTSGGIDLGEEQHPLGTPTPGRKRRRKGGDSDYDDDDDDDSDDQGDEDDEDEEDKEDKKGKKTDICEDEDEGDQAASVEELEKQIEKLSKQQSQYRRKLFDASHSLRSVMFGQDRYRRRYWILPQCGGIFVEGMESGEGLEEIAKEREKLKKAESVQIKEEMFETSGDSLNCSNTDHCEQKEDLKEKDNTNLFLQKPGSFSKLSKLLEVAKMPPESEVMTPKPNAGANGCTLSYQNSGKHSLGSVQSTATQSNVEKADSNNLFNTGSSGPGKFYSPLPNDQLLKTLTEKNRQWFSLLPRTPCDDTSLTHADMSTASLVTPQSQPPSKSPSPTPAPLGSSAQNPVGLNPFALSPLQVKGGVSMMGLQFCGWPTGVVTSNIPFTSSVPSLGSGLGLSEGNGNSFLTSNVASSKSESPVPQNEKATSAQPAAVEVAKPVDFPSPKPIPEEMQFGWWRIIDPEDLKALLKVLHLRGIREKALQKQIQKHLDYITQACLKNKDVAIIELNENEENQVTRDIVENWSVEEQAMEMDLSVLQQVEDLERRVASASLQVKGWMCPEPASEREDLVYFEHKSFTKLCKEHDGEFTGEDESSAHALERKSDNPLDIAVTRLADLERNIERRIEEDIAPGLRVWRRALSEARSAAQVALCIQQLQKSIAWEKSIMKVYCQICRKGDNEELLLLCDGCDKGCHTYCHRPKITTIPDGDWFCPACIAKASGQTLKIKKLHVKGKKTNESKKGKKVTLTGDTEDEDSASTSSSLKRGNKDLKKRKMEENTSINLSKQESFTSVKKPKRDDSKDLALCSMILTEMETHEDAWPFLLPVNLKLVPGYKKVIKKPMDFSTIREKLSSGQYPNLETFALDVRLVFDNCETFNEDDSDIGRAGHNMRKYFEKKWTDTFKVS
#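 Multi-concentration screen (max 110 uM) measuring displacement of acetylated histone H3 peptide from BAZ2B by AlphaScreen, using 50 nM protein, 50 nM peptide and 10 ug/mL streptavidin donor plus Ni-chelate acceptor beads.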
# PLK1 PBD inh: inhibitors of human PLK1 polo-box domain binding; Plk1 PBD binding of FITC phosphopeptide, fluorescence polarization; Potency, µM, for the others: max response, negative = inhibition, hits mostly inhibitors; hit rate 2.8% among 360,000; AID 720504; also: potency is read from the fitted curve at half-maximal effect; series mostly up to about 57 µM; % is scaled to controls: 0 for no effect and ±100 for the full control effect; nearly all actives have a fitted effect of over 65% in size
# PI5P4K alpha inh: inhibitors of human PI5P4K alpha. P48426. PI5P4Kalpha enzyme, ADP-Glo luminescence, 60 min; active compounds read low. max response, %. hit rate 1.2% among 330,000. AID 652105; active = max response of -50% or lower; inconclusive = between -30% and -50%; inactive = -30% or higher; also: value at the top dose of about 77 µM; % is scaled to controls: 0 for no effect and ±100 for the full control effect
#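 ADP-Glo luminescence end-point read after a 60 min room-temperature kinase reaction of PI5P4Kalpha plus substrate, initiated with ATP at 5 microM final. Buffer: 0.038 M HEPES pH 7.4, EGTA, 0.1% CHAPS, 5% DMSO.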
# HP1b binding inh: blocks HP1-beta chromodomain binding to methylated histone tails; Potency, µM (doses to about 114 µM), inactives show top-dose activity change, negative = inhibition, most hits filed as inhibitors; hit rate 0.56% among 390,000; P83916; AID 540317; AlphaScreen HP1-beta / biotin-H3K9me3 peptide binding; also: potency is read from the fitted curve at half-maximal effect; nearly all actives have a fitted effect of over 70% in size
#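 HP1-beta protein (50 nM final) preincubated 30 min at room temperature with biotinylated H3(1-18)K9me3 peptide (50 nM) in PBS pH 7.4, 0.01% Tween-20, then compound added for 30 min. AlphaScreen streptavidin donor/nickel chelate acceptor beads (10 ug/mL final), 30 min dark, luminescence read.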
# An asterisk follows results filed as active; ? = inconclusive; nt = no result shown; [ ] = remark or other dose. Unless noted, calls follow the shape of the dose curve; as a rule, active = well fitted curve in the direction sought with a large enough effect; inconclusive = small, poorly fitted or top-dose-only effect, or another doubt; inactive = no such curve, though single readings can be large; an effect the other way counts as inactive or inconclusive.
SMILES,G9a inh,JMJD2A Tudor inh,BAZ2B block,PLK1 PBD inh,PI5P4K alpha inh,HP1b binding inh
Cc1ccc(S(=O)(=O)NNC(=O)Nc2ccccc2F)c(C)c1,50.1µM*,-11.5%,-18.1%,-6.3%,-3.3,29.9%
Cn1c(SCC(=O)Nc2ccccc2F)nnc1-c1cccnc1,8.9%[59 µM],0.7%,13.0%,-3.9%,1.0,45.7%
Cc1ccc(NC(=O)Cn2cc(S(=O)(=O)N3CCN(c4ccccc4F)CC3)c3ccccc3c2=O)cc1F,-21.4%[59 µM],-10.6%,-11.7%,nt,nt,20.2%
CCC(C)NC(=O)c1ccccc1NC(=O)C1CCN(S(=O)(=O)Cc2ccccc2)CC1 (centres undefined),-32.0%[59 µM],-20.5%,-10.8%,nt,nt,-8.8%
Cc1cccc(-n2c(=O)c3c4c(sc3n3cnnc23)CCCC4)c1,-35.1%[59 µM],-14.5%,-9.7%,nt,nt,26.4%
C/C(CC1(O)C(=O)N(Cc2ccccc2)c2ccccc21)=N\O (centres undefined),3.6%[59 µM],-10.7%,-22.6%,-5.6%,4.9,27.2%
CC(C)c1ccc(N2C(=O)C(Cl)=C(N3CCOCC3)C2=O)cc1,9.7%,-7.0%,-3.9%,-18.5%,-6.4,31.3%
O=C(c1cc(=O)[nH]c2ccccc12)N1CCN(c2cccc(C(F)(F)F)c2)CC1,2.3%,?,-19.0%,18.9µM*,-27.6,?
CCc1ccc(/C=C/C(=O)C2C(=O)c3ccccc3C2=O)cc1,?,-21.4%,-3.8%,26.7µM*,nt,22.1%
O=c1c(-c2ccccc2)nc2cnc(N3CCOCC3)nc2n1CCc1ccccc1,22.4%[0.501 µM],nt,nt,nt,nt,nt
CN1C(=O)C(N=Nc2ccccc2C(=O)O)N(C)C1=S (centres undefined),1.78µM*,-7.5%[11.4 µM],?,?,-9.0,-36.5%
COc1ccc2oc(-c3ccco3)cc(=O)c2c1,44.7µM*,2.9%[11.4 µM],-18.1%,-12.2%,-1.8,62.8%
Cc1cc(-c2nnn(CCCOC(C)(C)C)c2C)ccc1-c1cn(CCCOC(C)(C)C)nn1,nt,nt,nt,-2.8%,1.5,nt
Oc1ccc(C2Nc3cccc4cccc(c34)N2)c(O)c1,44.7µM*,79.4µM*,?,?,?,17.8µM*
C/C(N)=C(/C#N)C(=O)CSc1nnc(Nc2c(C)cccc2C)s1,31.6µM*,56.2µM*,-3.0%,-20.4%,-100.0*,?
CCN(Cc1ccncc1)S(=O)(=O)c1ccc(C(C)=O)cc1,?,-23.1%,12.7%,18.9µM*,nt,-0.2%
CCOc1ccc(C2CC(=O)Nc3c2c(=O)nc(SCc2ccccc2C)n3C)cc1OC (centres undefined),5.0%[59 µM],-19.2%,-10.7%,nt,nt,23.7%
COc1ccc(CCN2C(=O)CCC2(C)c2nnnn2-c2c(C)cccc2C)cc1OC (centres undefined),nt,nt,nt,-6.4%,-2.5,nt
CCNC(=S)NS(=O)(=O)c1ccc(CC)cc1,28.2µM*,25.1µM*,-4.2%,-25.6%,nt,-3.3%
CCOc1ccccc1C(=O)N(Cc1ccc(N(C)C)cc1)CC1CCCO1 (centres undefined),?,?,?,nt,nt,-20.1%
COC(=O)c1cc2occc2n1Cc1nc(-c2cccc(Br)c2)oc1C,3.7%[59 µM],-5.8%,-11.2%,nt,nt,53.0%
Cc1cccn2c(=O)c(C(=O)N3CCN(c4ccccc4)CC3)cnc12,1.3%[59 µM],-0.7%,1.4%,nt,nt,8.1%
COc1cc(/C=C/c2nc3ccccc3c(=O)[nH]2)ccc1O,nt,nt,nt,2.8%,-17.5,nt
Cc1nc2ccn(Cc3ccco3)c(=O)c2cc1C(=O)N1CCN(c2ccc(F)cc2)CC1,12.3%[59 µM],-16.0%,-11.9%,nt,nt,79.0%
Cc1ccc(S(=O)(=O)O/N=C2/CCCc3occc32)cc1,50.1µM*,?,-36.6%,-9.0%,-13.9,5.8%
SMILES,G9a inh,JMJD2A Tudor inh,BAZ2B block,PLK1 PBD inh,PI5P4K alpha inh,HP1b binding inh
COc1ccc(C(C(=O)Nc2c(C)cccc2C)N2CCN(C)CC2)cc1 (centres undefined),nt,nt,nt,0.7%,8.9,nt
COc1ccc(Br)cc1S(=O)(=O)Nc1ncccc1C,nt,?,-10.9%,29.9µM*,-24.7,20.8%
COc1cc(/C=N/Nc2ccccc2)ccc1O,14.1µM*,-34.5%,-26.9%,-12.6%,-5.8,-0.7%
O=C(CCCCn1ccc(=O)[nH]c1=O)Nc1ccc(C(=O)O)c(O)c1,nt,-3.4%,nt,-8.2%,-71.4*,18.8%[57 µM]
COc1ccc(CNc2ccnc(-c3c(C)noc3C)n2)c(OC)c1,-3.1%[0.501 µM],nt,nt,nt,nt,nt
COc1cccc(CN2CCNC(=O)C2CC(=O)N2CCCCO2)c1OC (centres undefined),70.8µM*,1.0%,0.4%,-2.2%,-2.3,51.9%
COc1ccc(CC(=O)Nc2ccc(OC(C)=O)cc2C(=O)O)cc1,-19.7%,-17.5%,-17.3%,-7.9%,-11.2,27.1%
FC(F)(F)c1cccc(NC(=S)N(CCCN2CCCC2)Cc2cccn2Cc2ccc(Cl)cc2)c1,44.7µM*,?,-30.2%,-10.7%,0.7,3.7%
O=C(O)C(Cc1ccccc1)N1C(=O)c2ccccc2C1=O (centres undefined),3.8%,-13.7%,-1.1%,-7.7%,4.9,37.3%
CCCCCCN1C=C/C(=C\C=C(C#N)C#N)c2ccccc21,7.08µM*,2.82µM*,3.16µM*,2.1%,-18.2,?
COc1ccc2c(C)c(C(=O)O)oc2c1,-18.2%,-25.2%[57.1 µM],1.5%,-13.0%,-22.8,62.9%
CC(=O)c1ccc(N2CCc3ccccc3C2)c([N+](=O)[O-])c1,nt,?,?,-4.1%,0.8,-18.4%
Cc1cc(C)cc(NC(=O)C2CCN(c3cc(C)nc4c(-c5ccc(Cl)cc5)c(C)nn34)CC2)c1,-2.2%[59 µM],-9.1%,-5.3%,nt,nt,17.8%
CCC(=O)N1c2ccccc2CC1C(=O)NCCc1ccccc1Cl (centres undefined),-31.3%[59 µM],1.3%,-1.8%,nt,nt,39.9%
CC(C)(C)Cc1nnc(NC(=O)Cc2ccc([N+](=O)[O-])cc2)s1,10µM*,?,3.0%,5.32µM*,3.5,?
COc1ccc(Cc2nnc(NC(=O)C3CCN(C(=O)c4ccco4)CC3)s2)cc1,79.4µM*,-17.3%,-2.9%,-7.6%,2.2,-13.8%
C=CCn1c(O)c(N=NC(=S)Nc2cccc(OC)c2)c2ccccc21,28.2µM*,?,7.94µM*,0.8%,-4.4,?
CC(NC(=O)COC(=O)CCc1nc2ccccc2c(=O)[nH]1)c1ccccc1 (centres undefined),?,-9.0%,-16.5%,-7.7%,3.2,38.7%
COC(=O)c1ccc(C(=O)Nc2ccc(N)cc2N)cc1,44.7µM*,-25.7%,?,-1.6%,-19.3,-1.1%
COc1ccc2cc(CCNC(=O)c3ccc(S(=O)(=O)N4CCCC4)cc3)c(=O)[nH]c2c1,11.8%,-0.7%,-3.6%,2.5%,-29.1,16.9%
O=C(CCSc1ccccc1)N1CCOCC1,4.7%[59 µM],8.2%,-3.5%,-5.0%,-0.8,?

# Compound activity deposited in PubChem BioAssay by National Center for Advancing Translational Sciences (NCATS).
